DUSP3 inh = blocks the human dual specificity phosphatase VHR1; P51452; recombinant VHR phosphatase, colorimetric substrate read-out; inhibition, % at 20 µM; 50,000 compounds, 0.7% hits; AID 1992; in the data active = inhibition above about 60%
Target sequence (P51452 whole entry, looked up): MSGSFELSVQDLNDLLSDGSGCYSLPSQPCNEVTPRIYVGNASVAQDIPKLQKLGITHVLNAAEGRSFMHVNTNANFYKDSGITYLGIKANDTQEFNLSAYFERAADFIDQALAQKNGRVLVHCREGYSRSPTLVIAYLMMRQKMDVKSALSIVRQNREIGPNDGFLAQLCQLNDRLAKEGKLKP
Of the large screens only hits and unclear results are named; the others gave an inactive call. The full list was thinned out, with hits kept by preference.

CN(C)C1(c2cccs2)CS(=O)(=O)C1	none
Cc1cccc(C)c1-n1c(C)cc(/C=N/NC(=O)c2ccncc2)c1C	none
CC(=O)NC1=NC(=O)/C(=C\c2ccc(-c3ccc(C(=O)O)cc3)o2)S1	none
O=C1C=C(NCc2ccc3c(c2)OCO3)CC(c2ccccc2)C1 (centres undefined)	DUSP3 inh 101
COc1ccccc1C/C(N)=N/OC(=O)c1ccc(Br)cc1	none
CCCC1=NN2C(=N)/C(=C/c3ccc(-c4ccccc4C(=O)OC)o3)C(=O)N=C2S1	DUSP3 inh 116
CCC1=NN2C(=N)/C(=C/c3ccc(OCc4ccc(Br)cc4)c(OC)c3)C(=O)N=C2S1	none
CCCC1=NN2C(=N)/C(=C/c3ccc(OCc4ccc(F)cc4)c(OCC)c3)C(=O)N=C2S1	DUSP3 inh 100
CCN(CC)C(=O)C12CC3CC(C1)CC(C(=O)N(CC)CC)(C3)C2	none
COc1ccc(C2=C/C(=C3\OC(=O)c4ccccc43)C(=O)O2)cc1	none
CCC1=NN2C(=N)/C(=C/c3ccc(-c4cc(Cl)ccc4Cl)o3)C(=O)N=C2S1	none
O=C(COc1ccc2ccccc2c1)Nc1ccc(Br)c(Cl)c1	DUSP3 inh 114
O=C(COc1ccc2ccccc2c1)Nc1ccc(Cl)c(Cl)c1	none
O=S(=O)(Nc1cccc(Br)c1)c1ccc2ccccc2c1	none
Cc1ccc(-n2c(C)cc(/C=N/NC(=O)c3ccncc3)c2C)cc1C	none
CCCC1=NN2C(=N)/C(=C/c3ccc(-c4ccc([N+](=O)[O-])cc4Br)o3)C(=O)N=C2S1	DUSP3 inh 111
O=C(O)CC1SC(=NC(=O)c2ccco2)N(c2ccccc2)C1=O (centres undefined)	none
CCC1=NN2C(=N)/C(=C/c3ccc(-c4ccc(F)c(Cl)c4)o3)C(=O)N=C2S1	none
COCCOC(=O)C1=C(C)NC(=O)CC1c1ccccc1OC(C)C (centres undefined)	none
COc1ccc(N(CC(=O)Nc2c(C)cccc2C)S(=O)(=O)c2ccccc2)cc1Cl	none
CCOc1cc(/C=N/O)ccc1OCc1ccc(Cl)cc1	DUSP3 inh 116
O=C(COc1ccccc1)Nc1ccc(Br)c(Cl)c1	none
CCC1=NN2C(=N)/C(=C/c3ccc(-c4ccc(C)c(Cl)c4)o3)C(=O)N=C2S1	none
CCC1=NN2C(=N)/C(=C/c3ccc(-c4cccc([N+](=O)[O-])c4)o3)C(=O)N=C2S1	none
CC(C)c1ccc(C2CC(=O)Nc3c2ccc2ccccc32)cc1 (centres undefined)	none
CCCC1=NN2C(=N)/C(=C/c3ccc(-c4ccc(F)cc4)o3)C(=O)N=C2S1	DUSP3 inh 109
CCOC(=O)c1sc(Nc2ccc(Br)cc2)nc1-c1ccccc1	none
Cc1ccc(-c2cc(C(=O)Nc3c(C)cccc3C)c3ccccc3n2)s1	none
CCc1cc(C)nc2cc(-c3ccccc3)nn12	none
CCOc1cc(/C=C2/SC(=O)NC2=O)ccc1OCc1ccc(Cl)cc1	none
Cc1ccc(-n2cc(/C=c3\sc4nc5cc(C)c(C)cc5n4c3=O)cn2)cc1C	none
c1ccc(NCc2ccc3c(c2)OCO3)cc1	none
CCCCCCOc1ccc(N2C(=O)CC(N3CCC(C)CC3)C2=O)cc1 (centres undefined)	none
CCOc1cc(C=C2C(=O)NC(=O)NC2=O)ccc1OCc1ccc(Cl)cc1	none
CCC1=NN2C(=N)/C(=C/c3ccc(-c4ccccc4[N+](=O)[O-])o3)C(=O)N=C2S1	none
CC(=O)NC1=NC(=O)/C(=C\c2ccc(Br)o2)S1	DUSP3 inh 81
CCSc1nc2sc3c(c2c2nnnn12)CCN(C)C3	none
COc1ccc(-c2cc(C(=O)Nc3ccc(F)c([N+](=O)[O-])c3)c3ccccc3n2)cc1OC	none
COc1ccc(/C=C2\SC(=S)N(CCCC(=O)Nc3cccc(C(=O)O)c3)C2=O)cc1	none
CCOc1cc(/C=C2/C(=N)N3N=C(CC)SC3=NC2=O)ccc1OCc1ccc(F)cc1	none
COc1ccc(/C=C(/C#N)C(=O)Nc2cccc(Br)c2)c(OC)c1	none
Cc1ccc(-n2cc(C=C3C(=O)NC(=O)NC3=O)cn2)cc1C	DUSP3 inh 105
Cc1cc2[nH]c(=O)cc(-c3ccccc3)n2n1	none
Cc1ccc(-n2c(C)cc(C=C3C(=O)NC(=S)NC3=O)c2C)cc1C	none
CCc1ccc(-n2c(C)cc(/C=N/NC(=O)c3ccncc3)c2C)cc1	DUSP3 inh 87
COc1ccc(C2=CC(c3cccs3)C=C(c3ccc(OC)cc3)O2)cc1	DUSP3 inh 60
Cc1cc(=O)[nH]c2cc(-c3ccccc3)nn12	DUSP3 inh 97
CC(C)C1=NN2C(=N)/C(=C/c3ccc(-c4ccc([N+](=O)[O-])cc4)o3)C(=O)N=C2S1	none
CN=C(Nc1cccc(Cl)c1)SC1CC(=O)N(c2ccccc2F)C1=O (centres undefined)	none
CC(=O)NC1=NC(=O)/C(=C/c2ccc(C)cc2)S1	none
COc1ccc(C2=C/C(=C/c3ccc(I)o3)C(=O)O2)cc1	none
O=C(COc1ccccc1Cl)NNC(=O)c1cccnc1	none
O=C1C=C(NCc2ccc(F)cc2)CC(c2ccccc2)C1 (centres undefined)	none
CC(=O)NS(=O)(=O)c1ccc(NC(=O)c2c(-c3ccccc3)noc2C)cc1	none
CN1C(=O)/C(=C\c2ccc3c(c2)OCO3)OC1=S	none
CS(=O)(=O)c1nnnn1-c1cccc2ccccc12	none
Cc1cc(C)cc(N2C(=O)NC(=O)/C(=C\c3sccc3C)C2=O)c1	none

Compound activity deposited in PubChem by Sanford-Burnham Center for Chemical Genomics.
